The source of these data is PubChem BioAssay AID741 (SRMLSC, 2007).

Results filed as inconclusive are left out. Activity calls are given as the source filed them. Cut-off read from the data, not from the text of the source: active = toxicity enhancement factor above about 0.054; inconclusive = between about 0.00067 and that limit; inactive = weaker than that.

The experiment is described as follows: MRP-overexpressing cell chemosensitization – dose response (AID 741). The conditions noted are these: MRP-overexpressing cells, viability with/without cytotoxic drug; slope difference: measured here: slope difference tox minus reversal, stronger effect = higher value; toxicity enhancement factor: stronger effect = higher value; viability: measured here: viability series, compound alone, at 10 µM, stronger effect = lower value.
Turning to `CSc1cccc(NC(=O)C2CCN(S(C)(=O)=O)CC2)c1`, the viability was 94.7%, the toxicity enhancement factor was -0.0028 (inactive) and the slope difference was -0.244.

Regarding `O=C(COc1ccccc1)N1CCN(c2ncnc3c2cnn3-c2ccccc2)CC1`, the viability came to 53.8%, the slope difference is -0.402 and the toxicity enhancement factor was -0.0084 (inactive).

Regarding `c1ccc2c(N3CCOCC3)nc(-c3ccncc3)nc2c1`, the slope difference was -1.84, the viability was determined as 66.1% and the toxicity enhancement factor was -0.0239 (inactive).

With `Cc1cccc(OCc2nnc(SCC(=O)c3ccccc3)o2)c1`, the viability was 97.4%, the slope difference was -0.739 and the toxicity enhancement factor is -0.007 (inactive).

For the molecule `CCOC(=O)c1sc(NC(=O)CSc2nnc(-c3ccco3)n2CC)c(C(=O)OCC)c1C`, the viability is 54.8%, the toxicity enhancement factor is 0.364 (active) and the slope difference turned out to be 3.89.

On to `COc1ccc(/C=C/C(=O)Nc2ccccc2C(=O)O)cc1OC`, for which the toxicity enhancement factor was -0.0098 (inactive), the slope difference is -1.07 and the viability was found to be 95.7%.

Consider `Cc1nc(N2CCN(C)CC2)c2sc(=S)n(-c3ccccc3)c2n1`, for which the toxicity enhancement factor was 0.0596 (active), the viability turned out to be 64% and the slope difference turned out to be 2.3.

Consider `CCCCSc1nnc2n(CCc3ccccc3)c(=O)c3c4c(sc3n12)COC(C)(C)C4`, for which the toxicity enhancement factor was 0.189 (active), the viability stood at 84.4% and the slope difference was found to be 5.29.

Regarding `CN1C(C(=O)Nc2ccccn2)=C(O)c2sccc2S1(=O)=O`, the toxicity enhancement factor is -0.0064 (inactive), the slope difference is -0.669 and the viability was 103%.

In the case of `Cc1ccc(-c2nc3ncccn3c2NC2CCCCC2)o1`, the viability turned out to be 79.5%, the toxicity enhancement factor is 0.0632 (active) and the slope difference is 2.81.

For `CC(=O)Oc1cccc2c1C(=O)c1c(OC(C)=O)cc(C(=O)O)cc1C2=O`, the toxicity enhancement factor is -0.0114 (inactive), the slope difference is -1.12 and the viability amounted to 89.5%.

For `Cc1cccc(Cn2c(NCC(C)O)nc3c2c(=O)n(C)c(=O)n3C)c1` (stereo not given), the viability is 93.7%, the toxicity enhancement factor was -0.0055 (inactive) and the slope difference was -0.509.

Take `CSc1nnc(-c2cc3ccccc3cc2O)n1C`: the toxicity enhancement factor is -0.0016 (inactive), the viability stood at 101% and the slope difference was -0.153.

Turning to `c1ccc2c(c1)nc1n2CN(Cc2ccc3c(c2)OCO3)CN1`, the viability is 85.8%, the slope difference was -0.301 and the toxicity enhancement factor was -0.0032 (inactive).

In the case of `CC(C)CCn1c(=O)c2ccccc2n2c(CN(C)Cc3ccccc3)nnc12`, the viability is 82.3%, the toxicity enhancement factor is 0.0598 (active) and the slope difference worked out at 2.35.

`O=C(c1ccccc1)c1ccc2n1CCC2C(=O)O` (stereo not given): the viability is 106%, the toxicity enhancement factor was -0.001 (inactive) and the slope difference was -0.0977.

Regarding `CN1C(C(=O)Nc2ccccn2)=C(O)c2ccccc2S1(=O)=O`, the slope difference is -0.409, the viability is 92.3% and the toxicity enhancement factor was -0.0045 (inactive).

Take `Cc1ccc(/C=N/Nc2ncc(Cl)cc2Cl)s1`: the toxicity enhancement factor is -0.0071 (inactive), the viability was 70.4% and the slope difference was -0.555.

Take `Cc1ccc(/C=N/Nc2nc(Cl)c(Cl)cc2Cl)s1`: the slope difference is -0.0549, the toxicity enhancement factor was -0.0006 (inactive) and the viability worked out at 99.8%.

For the molecule `Clc1cnc(N/N=C/c2cccs2)c(Cl)c1`, the viability was found to be 96.8%, the slope difference is -0.68 and the toxicity enhancement factor is -0.0069 (inactive).

`CCCNc1nc2c(c(=O)n(C)c(=O)n2C)n1Cc1ccc(F)cc1`: the toxicity enhancement factor is -0.0012 (inactive), the viability was 92.8% and the slope difference is -0.107.

Consider `CCc1nc(SCC(=O)Nc2c(C)nn(C)c2C)c2cnn(-c3ccccc3)c2n1`, for which the toxicity enhancement factor is -0.0042 (inactive), the viability came to 79.1% and the slope difference is -0.333.

With `c1ccc(N2CCN(c3ccccc3)C2c2ccncc2)cc1`, the toxicity enhancement factor was 0.0739 (active), the slope difference was determined as 3.19 and the viability turned out to be 82.9%.

As for `N#CC1=C(N)N(c2ccccc2)C2=C(C(=O)CCC2)C1c1ccccc1` (stereo not given), the toxicity enhancement factor was 0.144 (active), the slope difference worked out at 4.41 and the viability is 70.1%.

Turning to `O=C(O)c1ccccc1O`, the slope difference was -0.779, the toxicity enhancement factor is -0.0072 (inactive) and the viability worked out at 100%.

As to `CCCn1c(=O)[nH]c(=O)c2[nH]cnc21`, the slope difference is -0.568, the toxicity enhancement factor is -0.0054 (inactive) and the viability is 101%.

In the case of `O=C(CSc1nnc(CN2CCOCC2)n1-c1ccc(Cl)cc1)Nc1cc(Cl)ccc1O`, the viability worked out at 67.3%, the toxicity enhancement factor is 0.0702 (active) and the slope difference stood at 2.56.

Turning to `O=C(O)c1ccc(-n2nnnc2SCc2ccccc2)cc1`, the viability came out at 88.7%, the toxicity enhancement factor is -0.0082 (inactive) and the slope difference was -0.76.

Consider `Cc1nn(C)c(C)c1NC(=O)CSc1nc(C2CC2)nc2c1cnn2-c1ccccc1`, for which the toxicity enhancement factor was -0.0298 (inactive), the viability is 27.3% and the slope difference is -1.07.

For the molecule `Cc1ccc(Cl)c(Nc2ccccc2C(=O)O)c1Cl`, the viability is 92.5%, the slope difference is -0.97 and the toxicity enhancement factor was -0.0098 (inactive).

For `O=C(NCc1ccccn1)c1cn(CCc2ccccc2)nn1`, the viability was found to be 97.1%, the toxicity enhancement factor is -0.0012 (inactive) and the slope difference was -0.117.

In the case of `CN1C(=O)C(CC(=O)Nc2ccc3c(c2)Cc2ccccc2-3)N(C)C1=O` (stereo not given), the slope difference is -0.0851, the viability was found to be 94.5% and the toxicity enhancement factor was -0.0009 (inactive).

With `Cc1cc(C)cc(OCc2nnc(SCC(=O)c3ccc(Br)cc3)o2)c1`, the toxicity enhancement factor was -0.0094 (inactive), the viability was found to be 92.3% and the slope difference is -0.893.

For the molecule `COc1ccc(C(=O)Nc2nc3ccccc3[nH]2)cc1OC`, the toxicity enhancement factor is -0.0002 (inactive), the viability was found to be 87.3% and the slope difference is -0.0153.

Consider `C=CCN1C(=O)/C(=C2/Sc3ccccc3N2C)SC1=Nc1c(C)n[nH]c1C`, for which the slope difference came to 4.41, the toxicity enhancement factor is 0.241 (active) and the viability came out at 66.9%.

A word on the viability: it is a read-out of living cells in per cent, often relative to untreated cells.
